{"source": "ChEMBL document CHEMBL3988442", "about": "“University of Dundee, Small-Polar-MMV Screening Library” (2021)", "note": "Among all 48,000 compounds or so, about 13,000 (27%) showed an effect of 50% or more. This is one part of the list.", "data": [{"system": "Wolbachia pipientis", "experiment": "Anti-Wolbachia Cell-Based Screen", "type": "functional", "design": "scale not given: in the data most compounds retested in dose-response had high values", "conditions": "5 µM", "units": {"Percent Effect": "%"}, "values": [{"smiles": "CC(C)(C)c1cc(=O)[nH]c(C2(N)CCCCC2)n1.Cl", "Percent Effect": -23.57}, {"smiles": "COc1ccccc1OCCCN1CC=C(c2cnn(C)c2)CC1", "Percent Effect": 5.6}, {"smiles": "Cc1ccc(O[C@@H]2C[C@H]3CN(c4ncc(F)cn4)CCN3C2)cc1.O=C(O)C(F)(F)F.O=C(O)C(F)(F)F", "Percent Effect": 83.44}, {"smiles": "CC(C)CNC(=O)N1C[C@H]2CCN[C@H]2C1", "Percent Effect": -21.84}, {"smiles": "Cc1ccc2c(c1)C1(CCNCC1)CC2NCCO.Cl.Cl", "note": "(stereo not given)", "Percent Effect": 90.17}, {"smiles": "CC(C)OCCNC1(c2ccc(Cl)cc2)CCOCC1", "Percent Effect": 3.7}, {"smiles": "O=C1NCC2(CCCN(Cc3ccncc3)C2)Oc2ccccc21", "note": "(stereo not given)", "Percent Effect": 106}, {"smiles": "O=C(Cc1cccnc1)N1C[C@H]2CC[C@@H]1CN(Cc1ccc(F)cc1)C2", "Percent Effect": 4.977}, {"smiles": "CC(C)CN1CCC2(CC1)CN(C(=O)C(C)C)C2.O=C(O)C(F)(F)F", "Percent Effect": -9.801}, {"smiles": "O=C([C@@H]1CC[C@@H]2[C@@H](CCN2Cc2ccncc2)O1)N1CCCCO1", "Percent Effect": -7.886}, {"smiles": "COc1ccccc1CC(=O)N1CCN(Cc2ccco2)C[C@@H]1C", "Percent Effect": 136.4}, {"smiles": "Cc1nc(C)c(CC(=O)N2C[C@@H]3CC[C@H](C2)N(CC2CC2)C3)s1", "Percent Effect": 5.812}, {"smiles": "CC(C)c1nc(N2CCN3CCCC3C2)c2cnn(C)c2n1", "note": "(stereo not given)", "Percent Effect": 18.47}, {"smiles": "CN1CCN2C(=O)N(C3CCCCC3)C[C@H]2C1", "Percent Effect": -7.779}, {"smiles": "CN1CCN(S(=O)(=O)C2CC2)Cc2cccnc21", "Percent Effect": 113.9}, {"smiles": "CCOc1ccc(C2SCC(=O)Nc3c2c(=O)[nH]n3C(CC)CC)cc1", "note": "(stereo not given)", "Percent Effect": 117.7}, {"smiles": "CCc1ocnc1C(=O)N1CCC2(CC1)OCC(C)O2", "note": "(stereo not given)", "Percent Effect": -17.17}, {"smiles": "CC(C)N1CCN(C)C2(CCN(C(=O)c3ccnnc3)CC2)C1=O", "Percent Effect": -6.646}, {"smiles": "O=C(c1cccnc1)N1C[C@@H]2CC[C@H](C1)N(Cc1ncc[nH]1)C2", "Percent Effect": -11.14}, {"smiles": "O=C(C[C@@H]1COC[C@H]2CN(Cc3cccnc3)C[C@@H]12)N1CCCC1.O=C(O)C(F)(F)F.O=C(O)C(F)(F)F", "Percent Effect": 109.1}, {"smiles": "FC(F)CN1CCOC(Cn2cccn2)C1", "note": "(stereo not given)", "Percent Effect": 120.3}, {"smiles": "CC1=N[C@@]2(CC[C@@H]3CN(CC(C)C)C[C@@H]32)C(=O)N1", "Percent Effect": -12.28}, {"smiles": "Cc1cnn(CC(C)NCCc2cccs2)c1", "note": "(stereo not given)", "Percent Effect": 11.98}, {"smiles": "COCCN1CCN(Cc2ccncc2)[C@H]2CS(=O)(=O)C[C@H]21", "Percent Effect": 0.5994}, {"smiles": "Clc1ccc(-n2nnnc2C2(NCc3ccco3)CCCCC2)cc1", "Percent Effect": 73.59}, {"smiles": "CC[C@H](N)Cn1nc(-c2cccs2)oc1=O.Cl", "Percent Effect": -4.464}, {"smiles": "Cc1cc(CN2C[C@@H]3COC[C@]3(c3nnc(C)o3)C2)no1", "Percent Effect": 12.18}, {"smiles": "Cc1nc(C(=O)N[C@H]2COC[C@@H]2N2CCCCC2)cs1", "Percent Effect": 100.8}, {"smiles": "O=C(Nc1ccccc1)C1=NOC2(CCCNC2)C1", "note": "(stereo not given)", "Percent Effect": -15.15}, {"smiles": "Cc1nc(C2CCN(C(C)C)CC2)sc1Br", "Percent Effect": 83.07}, {"smiles": "CC1COC2(CCN(C(=O)c3ncoc3C(C)C)CC2)O1", "note": "(stereo not given)", "Percent Effect": 0.05226}, {"smiles": "COc1ncccc1CN1C[C@@H]2CN(c3ncccn3)C[C@@H]2C1", "Percent Effect": 110.4}, {"smiles": "CCNC(=O)NC[C@H]1C[C@@H]2CCN1C[C@@H]2c1cc(-c2cccs2)nn1C", "Percent Effect": -4.515}, {"smiles": "O=C(O)C(F)(F)F.c1cnc(NC[C@@H]2CCC[C@@H]3CN(Cc4csnn4)C[C@@H]32)nc1", "Percent Effect": 17.75}, {"smiles": "CN(CCOCC1CC1)C(=O)Nc1ccc(C#N)c(Cl)c1", "Percent Effect": 80.92}, {"smiles": "Cc1nocc1C(=O)N1CCOC2(COCCN(CC3CC3)C2)C1", "note": "(stereo not given)", "Percent Effect": 116}, {"smiles": "CCC(O)Cn1cc(C2=CCN(Cc3cc(O)nc(C)n3)CC2)cn1", "note": "(stereo not given)", "Percent Effect": 5.407}, {"smiles": "COc1cccc2c(=O)n(C3CCCNC3)cnc12", "note": "(stereo not given)", "Percent Effect": -0.6392}, {"smiles": "O=C1O[C@@H]2CN(Cc3ccsc3)C[C@@H]2N1Cc1ccccn1", "Percent Effect": -2.572}, {"smiles": "Cc1cc(CN2C[C@@H]3COC[C@]3(CNC(=O)N(C)C)C2)no1.O=C(O)C(F)(F)F", "Percent Effect": -12.05}, {"smiles": "O=C(O)C(F)(F)F.O=C(O)C(F)(F)F.O=C1N(c2cccnc2)CCC12CCCN(Cc1ccco1)C2", "note": "(stereo not given)", "Percent Effect": 8.384}, {"smiles": "Cc1cccc(CN2C(=O)C[C@H]3[C@@H]2CCN3Cc2nccs2)n1.O=C(O)C(F)(F)F.O=C(O)C(F)(F)F", "Percent Effect": 101.6}, {"smiles": "O=S1(=O)N(c2ccccc2)C[C@@H](O)[C@]12CCNC2", "Percent Effect": 103.1}, {"smiles": "Cc1nc(CN2CC[C@H]3[C@H]2CCN3c2ncccn2)cs1.O=C(O)C(F)(F)F.O=C(O)C(F)(F)F.O=C(O)C(F)(F)F", "Percent Effect": -7.266}, {"smiles": "Cc1cccc(Nc2ccc(C3CCCCN3)cn2)n1", "note": "(stereo not given)", "Percent Effect": 86.37}, {"smiles": "COCCO[C@@H]1C[C@H]2CN(C(=O)c3cccnc3)CCN2C1", "Percent Effect": -1.303}, {"smiles": "Cc1cccc(CN2C[C@@H]3CN(Cc4ccoc4)CCO[C@@H]3C2)n1.O=C(O)C(F)(F)F.O=C(O)C(F)(F)F.O=C(O)C(F)(F)F", "Percent Effect": -28.06}, {"smiles": "O=C(O)C(F)(F)F.O=C1[C@H]2CN(Cc3ccccc3)C[C@H]2CN1c1cncnc1", "Percent Effect": 5.118}, {"smiles": "O=C(O)C(F)(F)F.O=C(O)C(F)(F)F.O=C1NCC[C@]12CN(Cc1cccnc1)C[C@H]2c1ccccc1", "Percent Effect": -5.552}, {"smiles": "O=C(c1ccco1)N1CCN2C[C@H](Oc3cncnc3)C[C@H]2C1", "Percent Effect": 1.787}]}]}
